The record followed here is PubChem BioAssay (Tox21).

The nature of test [1]: Nuclear factor erythroid 2-related factor 2/antioxidant responsive element (Nrf2/ARE) small molecule agonists: qHTS cell viability counter screen in human keratinocytes (AID 1919968; active = well fitted curve in the direction sought with a large enough effect in the repeat runs; an effect the other way counts as inactive or inconclusive; note: nearly all actives have a fitted effect of over 55% in size; note: potency is the fitted concentration of half-maximal effect). The gist of the method:
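Cells of the KeratinoSens line were plated at 1,500 per well and left for 5 h before compound transfer from DMSO stocks. After a 23 h incubation (37 C, 5% CO2), CellTiter-Fluor was added. Signal was taken as fluorescence intensity 1 h later.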

Test [2] in a line: Nuclear factor erythroid 2-related factor 2/antioxidant responsive element (Nrf2/ARE) small molecule agonists: luciferase reporter gene qHTS assay in human keratinocytes (AID 1919969). Note: nearly all actives have a fitted effect of over 35% in size. Note: potency is the fitted concentration of half-maximal effect.
Test [3] has as its target Gonadotropin-releasing hormone receptor (Homo sapiens) (UniProt P30968). Nature of the test: Human gonadotropin-releasing hormone receptor (GnRHR) small molecule agonists, calcium flux assay in GnRHR-HEK293 cells (AID 1920063). Note: nearly all actives have a fitted effect of over 35% in size. A digest of the protocol: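 Compounds dissolved in DMSO are pin-transferred onto dye-loaded GnRHR-HEK293 cells, which were seeded 18 h before at 37 C/5% CO2. Calcium signal is read as fluorescence intensity at 1 s intervals for 3 min.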

Test [4] deals with KiSS-1 receptor (Homo sapiens) (UniProt Q969F8). Nature of the test: Human kisspeptin (KISS1R) small molecule agonists, calcium flux assay in KISS1R-HEK293 cells (AID 1920064; active = well fitted curve in the direction sought with a large enough effect in the repeat runs; an effect the other way counts as inactive or inconclusive). The gist of the method:
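Cell line: HEK293, stable human KISS1R. Dye loading 1 h at 37 C after 18 h culture. Read: kinetic fluorescence, 480/540 nm, 3 min at 1 s intervals.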
(A change in cytosolic calcium serves as a functional read-out for many receptors and channels.)

Test [5] is described as follows: G protein-coupled receptor (GPCR) small molecule agonists, calcium flux assay: HEK293 wild type cell line counter screen (AID 1920065). The gist of the method: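 Tox21 10K compounds, 15 concentrations each in triplicate, pin-transferred in DMSO onto dye-loaded cells; kinetic read at 480/540 nm for 3 min, 1 s intervals.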
Test [6] is described as follows: p53 small molecule agonists, cell-based qHTS assay with human liver microsomes (AID 1963577).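 Note: p53 response element beta-lactamase reporter cells with liver microsomes plus NADPH.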 The gist of the method:
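p53RE-bla cells; 5 h settle, 37 C/5% CO2; cpd + HLM 0.5 mg/mL + NADPH 0.5 mg/mL (final); 16 h 37 C; LiveBLAzer 2 h RT dark; fluorescence readout.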
On the technique in general: Quantitative high-throughput screening tests each substance at several concentrations.

A short description of test [7]: p53 small molecule agonists, cell-based qHTS assay with rat liver microsomes (AID 1963578). A digest of the protocol:
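Rat liver microsome activation: microsomes 0.5 mg/mL, NADPH 0.5 mg/mL final; p53RE-bla cells, 16 h 37 C; LiveBLAzer readout, 2 h RT dark.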

The nature of test [8]: p53 small molecule agonists, cell-based qHTS assay with human liver microsomes: qHTS cell viability counter screen (AID 1963579). Note: nearly all actives have a fitted effect of over 45% in size. A digest of the protocol:
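Luminescent CellTiter-Glo read-out, 30 min at room temperature, gauged cytotoxicity in p53RE-bla cells exposed 16 h at 37 C to DMSO-dissolved compounds with metabolic activation by human liver microsomes and NADPH, each 0.5 mg/mL final.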

Test [9] can be described thus: p53 small molecule agonists, cell-based qHTS assay with rat liver microsomes: qHTS cell viability counter screen (AID 1963580). Note: nearly all actives have a fitted effect of over 45% in size. A digest of the protocol: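 Counter screen for cytotoxicity under metabolic activation: rat liver microsomes and NADPH, 0.5 mg/mL final each, added with compounds to p53RE-bla HCT-116 cells; 16 h at 37 C, then ATP luminescence read.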
A short description of test [10]: p53 small molecule agonists, cell-based qHTS assay: qHTS cell viability counter screen (AID 1963581). Note: nearly all actives have a fitted effect of over 45% in size. The gist of the method:
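ATP content measured by luminescence in HCT-116 p53RE-bla cells treated 16 h at 37 C, same wells as the reporter screen.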

For test [11], the target named is 5-hydroxytryptamine receptor 2A (Homo sapiens) (UniProt P28223). In words: 5-hydroxytryptamine receptor 2A (HTR2A) small molecule antagonists, cell-based qHTS assay (AID 1963586). Note: nearly all actives have a fitted effect of over 45% in size. The gist of the method:
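CHO cells stably expressing human HTR2A were plated for 18 h at 37 C, then loaded with calcium dye for 1 h. Compounds were preincubated 5 min at room temperature before DOI (4 nM solution) was added. Kinetic fluorescence was read for 3 min.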

For test [12] the target is unchanged. Nature of the test: 5-hydroxytryptamine receptor 2A (HTR2A) small molecule agonists, cell-based qHTS assay (AID 1963587). Note: nearly all actives have a fitted effect of over 30% in size. The gist of the method: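 HTR2A-CHO cells, plated 18 h at 37 C/5% CO2, dye-loaded 1 h at 37 C; compounds in DMSO added by pin tool (agonist mode). Intracellular calcium flux read as kinetic fluorescence on FDSS over 2 min at 1 s intervals.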

Test [13] concerns the target Muscarinic acetylcholine receptor M1 (Homo sapiens) (UniProt P11229). Nature of the test: Cholinergic receptor muscarinic 1 (CHRM1) small molecule antagonists, cell-based qHTS assay (AID 1963588). Note: nearly all actives have a fitted effect of over 40% in size. Note: potency is the fitted concentration of half-maximal effect. A digest of the protocol:
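Compounds were tested at 15 concentrations in three independent runs. Dye-loaded CHRM1-CHO cells were exposed 5 min at room temperature before stimulation by acetylcholine added at 50nM. Intracellular calcium was read kinetically on FDSS for 3 min.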

Test [14] shares this target. Nature of the test: Cholinergic receptor muscarinic 1 (CHRM1) small molecule agonists, cell-based qHTS assay (AID 1963589). Note: nearly all actives have a fitted effect of over 35% in size. The gist of the method: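 Homogeneous fluorescence calcium flux, agonist mode. Human M1-expressing CHO cells; compound dosed at 15 concentrations, three independent runs; signal sampled every 1 sec.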
Test [15] in a line: cAMP Responsive Elements (CRE) small molecule antagonists, cell-based qHTS assay (AID 1963591; active = well fitted inhibition curve with a large enough effect in the signal ratio in the repeat runs, not every such curve was filed as active; the % refers to the signal ratio). The gist of the method: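 First, CRE-bla HEK293T cells settled 18 h at 37 C. Next, compound and 0.25 uM final NKH477 were applied for 3 h. Last, LiveBLAzer B/G substrate was loaded for 2 h at room temperature.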
Test [16] has as its target D(2) dopamine receptor (Homo sapiens) (UniProt P14416). In words: Dopamine D2 receptor (DRD2) small molecule agonists, cell-based qHTS assay (AID 1963594). Note: nearly all actives have a fitted effect of over 35% in size. The gist of the method:
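HEK293 cells stably expressing DRD2 were cultured 24 h at 37 C, then given Ro20-1724 (0.1 mM final) and compounds for 10 min at room temperature. NKH477 (200nM) was then added for 30 min. cAMP was read by HTRF.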

The target is the same in test [17]. Nature of the test: Dopamine D2 receptor (DRD2) small molecule antagonists, cell-based qHTS assay (AID 1963595; active = well fitted inhibition curve with a large enough effect in the signal ratio in the repeat runs, with a control signal flat; the % refers to the signal ratio). The gist of the method:
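HEK293 cells stably expressing DRD2 were preincubated with 0.1 mM Ro20-1724, then with compound for 10 min at room temperature. Cells were stimulated with 200 nM NKH477 plus 12 nM quinpirole for 30 min, and cAMP was read by HTRF.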

The nature of test [18]: cAMP Responsive Elements (CRE) small molecule agonists, cell-based qHTS assay (AID 1963590). A digest of the protocol: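 HEK 293T cells stably bearing CRE-bla were plated at 2,000 cells per well and rested 18 h. Compounds, positive controls or DMSO were added for 3 h at 37 C. LiveBLAzer B/G substrate was then loaded for 2 h at room temperature.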
Test [19] deals with Beta-2 adrenergic receptor (Homo sapiens) (UniProt P07550). In words: Adrenergic beta2 receptor (ADRB2) small molecule antagonists, cell-based qHTS assay (AID 1963592). Note: series mostly up to about 92 µM; nearly all actives have a fitted effect of over 50% in size. A digest of the protocol: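 Assay format: CHO-ADRB2 cells, 18-20hr seeding at 37C/5% CO2, then compound plus 1nM isoproterenol agonist mix for 0.5hr RT. Homogeneous time-resolved fluorescence cAMP detection after 1hr, expressed as 665/615 nm ratio.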
Beta-2 adrenergic receptor (Homo sapiens), sequence (P07550 whole entry, looked up): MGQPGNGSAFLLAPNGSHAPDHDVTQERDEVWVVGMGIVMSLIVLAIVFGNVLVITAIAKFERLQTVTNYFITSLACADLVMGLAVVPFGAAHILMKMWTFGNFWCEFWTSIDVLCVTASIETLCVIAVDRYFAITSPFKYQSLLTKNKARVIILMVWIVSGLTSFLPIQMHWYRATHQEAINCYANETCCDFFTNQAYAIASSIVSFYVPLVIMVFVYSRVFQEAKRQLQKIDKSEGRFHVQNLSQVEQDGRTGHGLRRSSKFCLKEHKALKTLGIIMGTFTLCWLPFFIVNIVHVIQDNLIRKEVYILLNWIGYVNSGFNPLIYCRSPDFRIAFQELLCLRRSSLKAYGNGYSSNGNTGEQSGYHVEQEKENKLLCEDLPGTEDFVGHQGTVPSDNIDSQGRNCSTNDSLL

Test [20] in a line: p53 small molecule agonists, cell-based qHTS assay (AID 1963582; active = well fitted activation curve with a large enough effect in the signal ratio in the repeat runs, not every such curve was filed as active; the % refers to the signal ratio). A digest of the protocol:
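16 h compound exposure (37 C) of p53 response element–bla cells, preceded by 5 h recovery at 37 C/5% CO2; read-out via LiveBLAzer B/G FRET substrate, 2 h RT, fluorescence intensity.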

Records with an inconclusive call do not appear. The source holds several records for some structures; these can differ, active in one and inactive in another. Active and inactive are the calls of the source. Unless noted, calls come from the whole dose curve.

Gonadotropin-releasing hormone receptor (Homo sapiens), sequence (P30968 whole entry, looked up): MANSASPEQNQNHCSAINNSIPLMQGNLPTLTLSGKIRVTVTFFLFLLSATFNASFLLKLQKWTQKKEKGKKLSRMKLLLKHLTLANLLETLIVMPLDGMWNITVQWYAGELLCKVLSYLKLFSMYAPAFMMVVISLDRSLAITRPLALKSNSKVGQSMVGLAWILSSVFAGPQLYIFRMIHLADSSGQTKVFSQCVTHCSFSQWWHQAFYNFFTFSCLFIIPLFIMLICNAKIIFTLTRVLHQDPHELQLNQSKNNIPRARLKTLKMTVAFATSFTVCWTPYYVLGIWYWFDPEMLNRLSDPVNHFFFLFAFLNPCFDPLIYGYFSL
KiSS-1 receptor (Homo sapiens), sequence (Q969F8 whole entry, looked up): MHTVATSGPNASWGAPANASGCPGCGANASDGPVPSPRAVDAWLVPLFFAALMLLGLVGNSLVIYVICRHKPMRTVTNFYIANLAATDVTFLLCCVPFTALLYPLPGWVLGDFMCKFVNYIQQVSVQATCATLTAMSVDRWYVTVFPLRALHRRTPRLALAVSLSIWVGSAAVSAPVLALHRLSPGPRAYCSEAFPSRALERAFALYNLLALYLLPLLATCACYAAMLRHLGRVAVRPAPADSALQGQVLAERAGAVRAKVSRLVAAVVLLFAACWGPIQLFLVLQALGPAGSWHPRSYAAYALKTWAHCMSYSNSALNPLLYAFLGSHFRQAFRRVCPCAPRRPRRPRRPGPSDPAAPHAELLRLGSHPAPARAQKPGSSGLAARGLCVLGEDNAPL
5-hydroxytryptamine receptor 2A (Homo sapiens), sequence (P28223 whole entry, looked up): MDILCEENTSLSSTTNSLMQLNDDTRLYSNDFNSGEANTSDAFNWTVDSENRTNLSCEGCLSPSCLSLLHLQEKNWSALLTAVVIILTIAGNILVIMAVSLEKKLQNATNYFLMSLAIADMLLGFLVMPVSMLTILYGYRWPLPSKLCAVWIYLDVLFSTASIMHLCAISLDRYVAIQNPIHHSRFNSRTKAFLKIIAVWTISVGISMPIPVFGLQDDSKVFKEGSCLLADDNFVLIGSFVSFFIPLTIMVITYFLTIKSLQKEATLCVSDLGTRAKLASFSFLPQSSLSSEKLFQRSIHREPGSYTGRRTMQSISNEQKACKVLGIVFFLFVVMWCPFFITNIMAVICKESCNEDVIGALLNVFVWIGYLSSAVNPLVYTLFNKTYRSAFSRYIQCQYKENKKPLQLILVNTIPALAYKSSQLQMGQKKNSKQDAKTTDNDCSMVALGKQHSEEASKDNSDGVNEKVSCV
D(2) dopamine receptor (Homo sapiens), sequence (P14416 whole entry, looked up): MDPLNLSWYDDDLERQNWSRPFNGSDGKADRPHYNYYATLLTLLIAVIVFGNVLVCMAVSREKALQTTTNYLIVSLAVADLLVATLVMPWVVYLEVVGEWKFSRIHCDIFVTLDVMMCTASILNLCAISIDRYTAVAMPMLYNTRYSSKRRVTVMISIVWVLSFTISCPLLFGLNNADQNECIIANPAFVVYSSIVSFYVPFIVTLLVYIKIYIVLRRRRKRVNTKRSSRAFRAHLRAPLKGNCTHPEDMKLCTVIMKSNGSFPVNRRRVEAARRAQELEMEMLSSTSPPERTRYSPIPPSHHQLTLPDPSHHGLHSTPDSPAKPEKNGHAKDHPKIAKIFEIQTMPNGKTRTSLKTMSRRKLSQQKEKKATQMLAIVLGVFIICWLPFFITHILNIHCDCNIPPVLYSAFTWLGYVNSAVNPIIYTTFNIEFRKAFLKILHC
Muscarinic acetylcholine receptor M1 (Homo sapiens), sequence (P11229 whole entry, looked up): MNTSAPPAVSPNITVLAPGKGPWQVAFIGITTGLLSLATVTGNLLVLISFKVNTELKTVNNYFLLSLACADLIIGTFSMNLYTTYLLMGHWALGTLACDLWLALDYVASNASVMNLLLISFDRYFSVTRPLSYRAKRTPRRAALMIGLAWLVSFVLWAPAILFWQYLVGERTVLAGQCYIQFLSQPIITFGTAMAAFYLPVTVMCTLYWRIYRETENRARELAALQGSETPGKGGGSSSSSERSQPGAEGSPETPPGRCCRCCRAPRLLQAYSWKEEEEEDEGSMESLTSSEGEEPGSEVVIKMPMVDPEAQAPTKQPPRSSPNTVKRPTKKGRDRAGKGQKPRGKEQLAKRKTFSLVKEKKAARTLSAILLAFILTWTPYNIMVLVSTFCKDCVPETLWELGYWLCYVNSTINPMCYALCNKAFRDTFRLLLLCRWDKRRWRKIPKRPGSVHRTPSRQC

For the compound `Clc1ccc(C(c2ccccc2Cl)C(Cl)(Cl)Cl)cc1` (configuration not stated), the Potency in [1] was 43.5 µM (active). In addition, the Potency result in test [2], in test [3], in test [4], in [5], in test [6] and in test [7] was “inactive” in each case. Further, the Potency result in [8], in test [9], in [10], in test [11], in test [12] and in test [13] was “inactive” throughout. Besides, the Potency entry in [14], in test [15], in test [16] and in [17] was “inactive” in each case.

As for `O=C1CCCO1`, the Potency result in test [1], in test [2], in test [3], in [4], in test [5] and in [6] was “inactive” in each case. The Potency result in test [7], in test [8], in [9], in [10], in test [11] and in test [12] was “inactive” each time. Moreover, the Potency entry in test [14], in test [18], in [15], in [19], in [16] and in [17] was “inactive” in each case. For the same compound, in [13], the Potency is 14.6 µM (active) and inactive.

Consider `C#CCO`, for which the Potency result in test [1], in test [2], in test [3], in test [4], in test [5] and in test [6] was “inactive” throughout. The Potency entry in test [7], in [8], in test [9], in test [10], in [20] and in test [13] was “inactive” each time. The Potency result in test [14], in test [18], in [15], in test [19], in test [16] and in test [17] was “inactive” each time.

In the case of `CC(C)c1ccc(NC(=O)N(C)C)cc1`, the Potency entry in [1], in test [2], in [3], in test [4], in test [5] and in test [6] was “inactive” in each case. The Potency entry in [7], in test [8], in [9], in [10], in [11] and in test [12] was “inactive” each time. Moreover, the Potency result in test [13], in test [14], in test [18], in test [15], in test [19] and in [16] was “inactive” in each case. In test [17], the Potency result is “inactive”.

Consider `O=C(O)C(Cl)(Cl)Br`, for which the Potency result in [1], in test [2], in test [3], in [4], in test [5] and in test [6] was “inactive” each time. In addition, the Potency result in [7], in test [8], in [9], in [10], in [11] and in test [12] was “inactive” each time. For the same compound, the Potency result in test [13], in test [14], in [18], in test [19], in test [16] and in test [17] was “inactive” in each case.

For `C/C=C/c1ccc2c(c1)OCO2`, the Potency result in [1], in test [2], in test [3], in test [4], in test [5] and in test [6] was “inactive” in each case. Further, the Potency result in test [7], in test [8], in [9], in [10], in test [20] and in [18] was “inactive” in each case. Besides, the Potency entry in test [15], in test [19], in test [16] and in test [17] was “inactive” in each case.

Consider `c1ccc2c(c1)Nc1ccccc1S2`, for which the Potency entry in test [1], in [3], in [4], in test [5], in test [6] and in [7] was “inactive” each time. Besides, the Potency entry in test [8], in [9], in test [10], in test [20], in test [18] and in [15] was “inactive” each time. For the same compound, the Potency result in [16] and in test [17] was “inactive” in each case. Moreover, the Potency in test [2] is 61.1 µM (active) and inactive.
